PubChem BioAssay (EPA / NIEHS)
Values joined by “and” are separate entries in the source; they are usually repeats but may differ in a detail not shown here. Equal values may be shown once. Active and inactive are the calls of the source. The calls were made as follows: active = hit-call score of the fitted dose curve at least 0.9, where 1 is the maximum; inactive = score below 0.9.

How the values were obtained:
[1] = read-out: Monocyte Chemoattractant Protein-1 (MCP1), CCL2 (gene 6347); experiment: BSK_3C_MCP1: BioMAP Diversity Plus: 3C Assay for Monocyte Chemoattractant Protein-1 (MCP1) Biomarker Activity (AID 2283017); conditions: primary human endothelial cells (HUVEC); actives raise or lower the signal
In short: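 ELISA read-out of MCP-1 from human umbilical vein endothelial cell cultures harvested 24 h post-dosing. Gain or loss of signal was fitted relative to DMSO.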

[2] = read-out: Monocyte Chemoattractant Protein-1 (MCP1), CCL2 (gene 6347); experiment: BSK_4H_MCP1: BioMAP Diversity Plus: 4H Assay for Monocyte Chemoattractant Protein-1 (MCP1) Biomarker Activity (AID 2283018); conditions: primary human endothelial cells (HUVEC); actives raise or lower the signal
In short: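 Human umbilical vein endothelial cells (4H system) exposed to chemicals for 24 h in 96-well format. MCP-1 measured by ELISA; bidirectional fitting against DMSO, with SRB total-protein staining in parallel cultures for cytotoxicity.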

[3] = read-out: Monokine induced gamma interferon (MIG), CXCL9 (gene 4283); experiment: BSK_3C_MIG: BioMAP Diversity Plus: 3C Assay for Monokine induced gamma interferon (MIG) Biomarker Activity (AID 2283021); conditions: primary human endothelial cells (HUVEC); actives raise or lower the signal;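 as to AC50: MIG protein level measured by immunoassay in the treated endothelial cultures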
In short: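 HUVEC primary endothelial cultures dosed with chemical; MIG quantified by ELISA at 24 h. Data fitted bidirectionally against DMSO control, with parallel SRB total-protein staining for cytotoxicity.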

[4] = BSK_3C_SRB: Viability Assessment in the BioMAP Diversity Plus: 3C Assay (AID 2283023); conditions: primary human endothelial cells (HUVEC);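 also: fitted both ways against DMSO so a hit may be signal rise or drop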
In short: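 Absorbance at 560 nm of sulforhodamine B-stained (0.1%) total protein served as a cytotoxicity readout in human umbilical vein endothelial cells, 24 h after chemical treatment. Signal was fitted bidirectionally relative to DMSO.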

[5] = BSK_4H_SRB: Viability Assessment in the BioMAP Diversity Plus: 4H Assay (AID 2283027); conditions: primary human endothelial cells (HUVEC);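 as to AC50: curves fitted both ways versus DMSO so AC50 may be loss or gain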
In short: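 Absorbance at 560 nm of SRB-stained total protein served as the viability read-out in confluent primary human umbilical vein endothelium 24 h after chemical treatment. Curves were fitted bidirectionally against DMSO as negative control.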

[6] = BSK_BE3C_SRB: Viability Assessment in the BioMAP Diversity Plus: BE3C Assay (AID 2283028); conditions: primary human bronchial epithelial cells;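 as to AC50: fitted both ways so AC50 may mark signal gain or loss versus DMSO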
In short: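 Cells (human bronchial epithelial, primary) are treated with chemicals, and after 24 h the parallel cultures are fixed in 10% TCA. These are then stained with 0.1% SRB and read at 560 nm. Gain or loss of signal is fitted relative to DMSO.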

[7] = read-out: Monokine induced gamma interferon (MIG), CXCL9 (gene 4283); experiment: BSK_BE3C_MIG: BioMAP Diversity Plus: BE3C Assay for Monokine induced gamma interferon (MIG) Biomarker Activity (AID 2283035); conditions: primary human bronchial epithelial cells; actives raise or lower the signal
In short: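 MIG level was determined by ELISA after 24 h chemical treatment of primary human bronchial epithelial cells. Values were fitted bidirectionally with DMSO as the negative control and activity baseline.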

[8] = read-out: Plasminogen activator inhibitor-1 (PAI1), SERPINE1 (gene 5054); experiment: BSK_BE3C_PAI1: BioMAP Diversity Plus: BE3C Assay for Plasminogen activator inhibitor-1 (PAI1) Biomarker Activity (AID 2283037); conditions: primary human bronchial epithelial cells; actives raise or lower the signal
In short: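 Primary human bronchial epithelial cells (BE3C system) exposed 24 h; PAI-1 quantified by ELISA. Parallel sulforhodamine B staining of total protein flags cytotoxicity. Bidirectional fit versus DMSO.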

[9] = read-out: Urokinase-type plasminogen activator receptor (uPAR), PLAUR (gene 5329); experiment: BSK_BE3C_uPAR: BioMAP Diversity Plus: BE3C Assay for Urokinase-type plasminogen activator receptor (uPAR) Biomarker Activity (AID 2283039); conditions: primary human bronchial epithelial cells; actives raise or lower the signal
In short: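 Primary human bronchial epithelial cells dosed for 24 h; uPAR quantified by ELISA with bidirectional fitting against DMSO. Overt cytotoxicity assessed in parallel cultures by SRB total-protein staining (0.1% SRB, 560 nm).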

[10] = read-out: Tissue plasminogen activator (tPA), PLAT (gene 5327); experiment: BSK_BE3C_tPA: BioMAP Diversity Plus: BE3C Assay for Tissue plasminogen activator (tPA) Biomarker Activity (AID 2283041); conditions: primary human bronchial epithelial cells; actives raise or lower the signal
In short: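 Primary human bronchial epithelial cells in the BE3C system, exposed to compound for 24 h. tPA was quantified by ELISA; DMSO served as baseline, with gain or loss of signal fitted. Cytotoxicity checked in parallel cultures by SRB total-protein staining.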

[11] = read-out: Interleukin-8 (IL8), CXCL8 (gene 3576); experiment: BSK_CASM3C_IL8: BioMAP Diversity Plus: CASM3C Assay for Interleukin-8 (IL8) Biomarker Activity (AID 2283042); conditions: primary human coronary artery smooth muscle cells; actives raise or lower the signal;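 also: IL-8 protein level quantified by ELISA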
[12] = read-out: Human Leukocyte Antigen - DR isotype (HLADR), HLA-DRA (gene 3122); experiment: BSK_CASM3C_HLADR: BioMAP Diversity Plus: CASM3C Assay for Human Leukocyte Antigen - DR isotype (HLADR) Biomarker Activity (AID 2283043); conditions: primary human coronary artery smooth muscle cells; actives raise or lower the signal;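 also: cell-surface HLA-DR protein level quantified by ELISA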
[13] = read-out: Monocyte Chemoattractant Protein-1 (MCP1), CCL2 (gene 6347); experiment: BSK_CASM3C_MCP1: BioMAP Diversity Plus: CASM3C Assay for Monocyte Chemoattractant Protein-1 (MCP1) Biomarker Activity (AID 2283046); conditions: primary human coronary artery smooth muscle cells; actives raise or lower the signal;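 also: MCP-1 level quantified by ELISA 24 h after dosing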
[14] = BSK_CASM3C_Proliferation: Cell Proliferation Assessment in the BioMAP Diversity Plus: CASM3C Assay (AID 2283047); conditions: primary human coronary artery smooth muscle cells;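 also: sub-confluent cells exposed 48 h before staining; fitted both ways against DMSO so gain or loss of cell number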
[15] = BSK_CASM3C_SRB: Viability Assessment in the BioMAP Diversity Plus: CASM3C Assay (AID 2283050); conditions: primary human coronary artery smooth muscle cells
[16] = read-out: Interferon-gamma inducible Protein 10 (IP10), CXCL10 (gene 3627); experiment: BSK_hDFCGF_IP10: BioMAP Diversity Plus: hDFCGF Assay for Interferon-gamma inducible Protein 10 (IP10) Biomarker Activity (AID 2283053); conditions: primary human foreskin fibroblasts; actives raise or lower the signal
In short: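 Primary human foreskin fibroblasts exposed to chemicals for 24 h. IP-10 measured by ELISA; changes fitted bidirectionally against DMSO baseline.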

[17] = read-out: Interleukin-8 (IL8), CXCL8 (gene 3576); experiment: BSK_hDFCGF_IL8: BioMAP Diversity Plus: hDFCGF Assay for Interleukin-8 (IL8) Biomarker Activity (AID 2283058); conditions: primary human foreskin fibroblasts; actives raise or lower the signal
In short: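 Cells used are human skin primary fibroblasts. Chemical is added, cultures run 24 h, then IL-8 is quantified by ELISA, and gain or loss versus DMSO control is fitted in both directions.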

[18] = BSK_hDFCGF_Proliferation: Cell Proliferation Assessment in the BioMAP Diversity Plus: hDFCGF Assay (AID 2283059); conditions: primary human foreskin fibroblasts;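 also: curves fitted for both rise and fall of signal versus DMSO baseline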
In short: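 This proliferation readout used SRB total-protein staining of human foreskin fibroblasts […], normalized to DMSO with bidirectional curve fitting.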

[19] = BSK_hDFCGF_SRB: Viability Assessment in the BioMAP Diversity Plus: hDFCGF Assay (AID 2283061); conditions: primary human foreskin fibroblasts;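 also: cells exposed to compound for 24 h before the read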
In short: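 Readout is SRB absorbance at 560 nm, reflecting total protein in parallel cultures of human foreskin fibroblasts harvested 24 h after chemical dosing. Activity was fitted bidirectionally relative to DMSO.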

[20] = read-out: TIMP metallopeptidase inhibitor 1 (TIMP1), TIMP1 (gene 7076); experiment: BSK_hDFCGF_TIMP1: BioMAP Diversity Plus: hDFCGF Assay for TIMP metallopeptidase inhibitor 1 (TIMP1) Biomarker Activity (AID 2283062); conditions: primary human foreskin fibroblasts; actives raise or lower the signal
In short: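 Human skin fibroblasts (primary), hDFCGF system; compound exposure 24 h; TIMP-1 by ELISA; bidirectional fit vs DMSO negative control; overt cytotoxicity by SRB in parallel wells.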

Measured: AC50

COc1cc(CNC(=O)CCCC/C=C/C(C)C)ccc1O
active: [12] 16.8 µM and 5.89 µM | [18] 1.26 µM and 1.37 µM
inactive: [1] | [2] | [3] | [4] | [5] | [6] | [7] | [8] | [9] | [10] | [11] | [13] | [14] | [15] | [16] | [17] | [19] | [20]

CC[N+](CC)(CC(=O)Nc1c(C)cccc1C)Cc1ccccc1
inactive: [1] | [2] | [3] | [4] | [5] | [6] | [7] | [8] | [9] | [10] | [11] | [12] | [13] | [14] | [15] | [16] | [17] | [18] | [19] | [20]

O=[N+]([O-])c1cc(S(=O)(=O)Nc2ccccc2)ccc1Nc1ccccc1
inactive: [3] | [11] | [12] | [13] | [14] | [15]
active: [1] 32.3 µM and 30 µM | [2] 27.8 µM and 20 µM | [4] 30.3 µM and 30.8 µM | [5] 30.5 µM and 31 µM | [6] 27.5 µM and 31.7 µM | [7] 31 µM and 34.2 µM | [8] 24.7 µM and 27.1 µM | [9] 32.4 µM and 31.6 µM | [10] 34 µM and 29.7 µM | [16] 29.8 µM and 31.5 µM | [17] 38.9 µM and 36.7 µM | [18] 14 µM and 14.3 µM | [19] 27.7 µM and 29 µM | [20] 30.3 µM and 29.5 µM

CCCCCCCCCC/C=C/C1CC(=O)OC1=O (stereo not given)
active: [8] 20 µM | [10] 14.5 µM
inactive: [1] | [2] | [3] | [4] | [5] | [6] | [7] | [9] | [11] | [12] | [13] | [14] | [15] | [16] | [17] | [18] | [19] | [20]

Oc1cccc2ccccc12
active: [4] 8.23 µM | [18] 13.3 µM
inactive: [1] | [2] | [3] | [5] | [6] | [7] | [8] | [9] | [10] | [11] | [12] | [13] | [14] | [15] | [16] | [17] | [19] | [20]

OC(C(F)(F)F)(C(F)(F)F)C(O)(C(F)(F)F)C(F)(F)F
inactive: [11] | [13] | [17] | [19] | [20]
active: [1] 49.9 µM and 50.5 µM | [2] 21.5 µM and 10.1 µM | [3] 43.7 µM and 50.9 µM | [4] 30 µM and 27.7 µM | [5] 27.5 µM and 26 µM | [6] 48 µM and 48.9 µM | [7] 54.8 µM and 54.6 µM | [8] 13.9 µM and 12.5 µM | [9] 14.4 µM and 13.8 µM | [10] 17 µM and 16 µM | [12] 18.7 µM and 7.57 µM | [14] 27.7 µM and 28.9 µM | [15] 30 µM and 26.9 µM | [16] 20.1 µM and 23.8 µM | [18] 15.5 µM and 16.8 µM

CCCCC(CC)COC(=O)C=Cc1ccc(OC)cc1 (stereo not given)
inactive: [3] | [6] | [7] | [8] | [9] | [10] | [11] | [13] | [14] | [15] | [16] | [17] | [19] | [20]
active: [1] 33 µM | [2] 20 µM and 27.4 µM | [4] 31.8 µM and 31.4 µM | [5] 39 µM and 36.8 µM | [12] 13.9 µM and 7.28 µM | [18] 13.2 µM and 11.7 µM
